This note sets out measurements from PubChem BioAssay.

A short description of the experiment: probe aDKK1 binding to arrayed compounds – biochemical, biotinylated probe, 635/667 nm fluorescence, primary screen (AID 1099).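 Further: score merges 667nm spot fluorescence with signal to noise across triplicate slides; reference of the scale not given here.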 Particulars: small-molecule microarray, higher = more signal.
As to `Cc1ccccc1C(O)C1C=CC2C(=O)N(C)C(=O)C2N1Nc1ccccc1` (stereo not given), the composite z-score worked out at 0.973.
As for `COc1cc(CO)ccc1OC(C)=O`, the figure is -0.082; as for `CC(=CC1CCCCC1)[C@@H](NC(=O)c1ccc(C(F)(F)F)cc1)c1ccc(-c2ccccc2)cc1`, 0.41; as for `COc1ccc([Si](C)(C)[C@H]2[C@H](CCn3cc([C@H](O)c4ccccc4)nn3)O[C@@]3(C(=O)N(Cc4cccc(N5CCC5=O)c4)c4ccccc43)[C@@H]2C)cc1`, -0.144.
Consider `CCCC[C@H]1OB(O)C[C@H]2C1=C(C)C[C@H]1C(=O)N(Cc3ccccc3)C(=O)[C@H]12`, for which the composite z-score was -0.109.
As to `CC(C)NC(=O)[C@@H]1c2ccccc2C(=O)N(Cc2ccccc2)[C@H]1c1ccc(CO)cc1`, the composite z-score amounted to 0.652.
The same measure for `[N-]=[N+]=NCc1ccccc1C[C@]1(C(=O)NCC(O)CO)N=C(c2ccc(OCCCO)cc2)O[C@H]1c1ccccc1N=[N+]=[N-]` (stereo not given in full): 1.38.
The same measure for `C=CCC(OC(C)=O)[C@@H]1[C@@H](N(Cc2ccc(-c3ccccc3)cc2)C(=O)Cc2ccc(F)cc2)c2cc(OCCCO)ccc2N1C(=O)c1ccc2ccccc2n1` (stereo not given in full): 0.0021.
As for `CO[C@H]1O[C@H](CO)[C@@H](OC(=O)Nc2ccc(Oc3ccccc3)cc2)[C@H](OC(=O)Nc2ccccc2)[C@H]1OC(=O)Nc1ccccc1`, the figure is 0.636; as for `CC(C)C(O)C1C=CC2C(=O)N(c3ccccc3)C(=O)C2N1Nc1ccc(C#N)cc1` (stereo not given), 1.27; as for `CC(C)c1ccc(NN2C(C(O)c3c(F)cccc3Cl)C=CC3C(=O)N(c4ccccc4)C(=O)C32)cc1` (stereo not given), 1.24.
For the compound `O=C(NCc1ccccc1)[C@]1(CCS(=O)(=O)c2ccccc2)N=C(c2ccc(OCCCO)cc2)O[C@@H]1c1ccccc1`, the composite z-score was 0.255.
The same measure for `COc1ccc([Si](C)(C)[C@H]2[C@H](CCn3cc(CCO)nn3)O[C@@]3(C(=O)N(Cc4ccc(N5CCOC5=O)cc4)c4ccccc43)[C@@H]2C)cc1`: -0.0848.
The compound `COCCOC(=O)N1C(=O)[C@@]2(c3cc(C#CC4=CCCCC4)ccc31)[C@H](C(=O)N1CCc3cc(OC)c(OC)cc3C1)[C@H]1C(=O)O[C@H](c3ccccc3)[C@H](c3ccccc3)N1[C@@H]2c1ccccc1OCCO` had a composite z-score of -0.0567.
As for `Cc1ccccc1C(O)C1C=CC2C(=O)N(C)C(=O)C2N1N1CCCCC1` (stereo not given), the figure is 0.837; as for `CCCCC(O)C1C=CC2C(=O)N(C3CCCCC3)C(=O)C2N1Nc1ccc(OC)cc1` (stereo not given), 0.298; as for `O=C(CCN1CCOCC1)c1cccc(O)c1`, 0.191.
Turning to `C=C(COC)C(=O)CC[C@@H](OC(=O)c1cccnc1)c1ccc(CO)o1`, the composite z-score was -0.2.
The same measure for `O=C1c2ccccc2[C@@]2(Cc3ccccc3N(Cc3ccccc3)C2=O)[C@H](c2ccc(CO)cc2)N1C1CCCCC1`: -0.367; for `Cc1ccc(S[C@]2(C(=O)NC3CC3)CC(=O)N(C3CCCCC3)[C@@H]2c2ccc(CO)cc2I)cc1`: 0.198; for `CCOC(=O)C[C@H]1[C@H](OC(=O)c2ccccc2-c2ccccc2)[C@@H](NC(=O)c2ccc3ccccc3c2)c2cc(OCCCO)ccc2N1C(=O)c1ccc2ccccc2n1`: -0.228.
As for `C[C@H]1NC(=O)[C@H](Cc2ccccc2)NC(=O)[C@@]23C(=O)N[C@@H](Cc4ccccc4)C2[C@H](C)[C@@]2(C)O[C@H]2C3/C=C/C/C=C\CNC1=O` (stereo not given in full), the composite z-score was -0.245.
As for `COC(=O)C(CC#Cc1ccc2c(c1)[C@]1(C(=O)N2)[C@H](C(=O)NC[C@H](O)c2ccccc2)[C@H]2C(=O)O[C@H](c3ccccc3)[C@H](c3ccccc3)N2[C@@H]1c1ccc(OCCO)cc1)C(=O)OC`, the figure is 1.61; as for `COC(=O)[C@]1(Cc2ccccc2N=[N+]=[N-])N=C(c2ccc(OCCCO)cc2)O[C@@H]1c1ccccc1N=[N+]=[N-]`, 0.0046; as for `COCCOC(=O)N1C(=O)[C@@]2(c3cc(C#CCCO)ccc31)[C@H](C(=O)NC[C@H](O)c1ccccc1)[C@H]1C(=O)O[C@H](c3ccccc3)[C@H](c3ccccc3)N1[C@@H]2c1ccc(O)cc1`, -0.194.
The same measure for `C=CCC(OC(C)=O)[C@@H]1[C@@H](N(Cc2cccc3ccccc23)C(=O)c2cccc3ccccc23)c2cc(OCCCO)ccc2N1C(=O)c1ccc2ccccc2n1` (stereo not given in full): -0.095.
As for `O=C1C2C=CC(C(O)c3ccc(B(O)O)cc3)N(Nc3ccccc3)C2C(=O)N1c1ccccc1` (stereo not given), the figure is 0.82; as for `C=C[C@H](COC(C)=O)N(Cc1ccc(OC(C)=O)c(OC)c1)S(=O)(=O)c1ccc(Br)cc1`, 0.64.
Take `CC(C)Cc1ccc(CN2CC[C@@H](NS(=O)(=O)c3ccccc3)C2)cc1`: the composite z-score was -0.367.
As for `O=C1OCC=C[C@H]2OC34C=CCN(c5ccc6ccccc6c5)C(=O)[C@H]3N(CCCO)C(=O)[C@@H]4[C@@H]12` (stereo not given in full), the figure is 0.0114; as for `[N-]=[N+]=NCc1ccccc1C[C@]1(C(=O)O)N=C(c2ccc(OCCCO)cc2)O[C@H]1c1ccccc1CN=[N+]=[N-]`, 0.804.
`COCCOC(=O)N1C(=O)[C@@]2(c3cc(C#CCC(C(=O)OC)C(=O)OC)ccc31)[C@H](c1ccccc1OCCO)N1[C@H](c3ccccc3)[C@H](c3ccccc3)OC(=O)[C@H]1[C@@H]2C(N)=O` returned a composite z-score of 0.152.
The compound `COCC1=C2[C@@H](CCc3ccccc3)OB(O)C[C@@H]2[C@@H]2C(=O)N(Cc3ccccc3)C(=O)[C@@H]2C1` came in with a composite z-score of -0.143.
As for `CC(C)NC(=O)[C@@H]1c2ccccc2C(=O)N(Cc2ccccc2Cl)[C@H]1c1ccc(CO)cc1`, the figure is 0.0098.
`COc1cc2c(cc1OC)CN(C(=O)[C@@H]1[C@H]3C(=O)O[C@H](c4ccccc4)[C@H](c4ccccc4)N3[C@H](c3ccccc3OCCO)[C@@]13C(=O)Nc1ccc(C#CCNC(N)=O)cc13)CC2`: the composite z-score is 0.0627.
